# Hits are enriched below; roughly 3.5% of the tested compounds scored in any of these assays.
# Tau FP inhib: tau fibrillization inhibition (FP). P10636. K18 P301L tau heparin fibrillization, Alexa594 FP, 6 h. Potency, µM (doses to about 57.7 µM), for the others: at the highest dose activity, negative = inhibition, hits mostly inhibitors. actives 0.39% (n = 280,000). AID 1468; also: nearly all actives have a fitted effect of over 55% in size
# Target sequence (P10636 561-689 P618L limits assumed): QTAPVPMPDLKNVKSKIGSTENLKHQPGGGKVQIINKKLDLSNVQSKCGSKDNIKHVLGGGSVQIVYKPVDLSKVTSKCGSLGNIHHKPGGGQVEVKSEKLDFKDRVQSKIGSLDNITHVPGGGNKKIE
#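 Human K18 P301L fragment (15 uM unlabeled plus 0.24 uM Alexa 594-labeled) in 100 mM sodium acetate pH 7 with compound, aggregation induced by 20 uM heparin for 6 hr at 37 C. ThT (30 uM) added for 1 hr, then Alexa 594 FP read.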
# TR SRC2 fluor cs: counter-screen for TRb-SRC2 inhibitors: fluorescence interference | TRb/SRC2 Texas Red total fluorescence interference | Potency, µM (doses to about 106 µM), inactives show at the highest dose fluorescence change, negative = quenching | actives 0.29% (n = 280,000); active = well fitted curve in either direction with a large enough effect; inconclusive = small, poorly fitted or top-dose-only effect
#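 Flags fluorescent or light-absorbing compounds by total fluorescence, S + 2P, at 555 nm excitation and 632 nm emission. Mixture: 20 nM Texas Red SRC2 peptide, 0.6 uM human TRb LBD, 1 uM T3, 5% DMSO; compound exposure 5 h at ambient temperature.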
# Tau fibril ThT: tau fibrillization inhibition (ThT binding); recombinant tau K18 P301L, heparin-induced fibrillization, ThT fluorescence; actives 2.1% (n = 270,000); Potency, µM (highest dose often 57.4 µM), inactives show top-dose activity, negative = inhibition, actives largely listed as inhibitors; also: nearly all actives have a fitted effect of over 55% in size
#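 Fibril formation assay: tau K18 P301L at 15 uM with trace Alexa 594 label, heparin inducer 20 uM, pH 7 sodium acetate buffer, 37 C for 6 hr; endpoint ThT signal.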
# TRb SRC2 PPI: TRbeta-SRC2 interaction inhibition; P10828; TRbeta-SRC2 peptide binding, fluorescence polarization; receptor liganded with 1 µM T3; Potency, µM (highest dose often 106 µM), for the others: at the top dose activity change, negative = inhibition, most hits filed as inhibitors; actives 0.065% (n = 280,000); AID 1469;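 also: plate controls were bound peptide for no effect and peptide without receptor for full effect; nearly all actives have a fitted effect of over 50% in size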
#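 TRb LBD 0.6 uM + Texas Red SRC2 peptide 20 nM, 1 uM T3, Tris buffer w/ 5% DMSO; compound pinned, 5 h RT; FP read ex 555/em 632; normalized to unbound and bound controls.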
# Tau fluor counter: counter-screen for tau fibril formation inhibitors; tau K18 P301L Alexa594 fluorescence, heparin fibrillization; Potency, µM (top dose mostly 57.7 µM), inactives show at the highest dose activity change, negative = decrease; actives 0.93% (n = 280,000); AID 1463; also: nearly all actives have a fitted effect of over 55% in size
#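 Human tau K18 P301L (15 uM unlabeled, 0.24 uM Alexa 594-labeled) in 100 mM sodium acetate pH 7 with 20 uM heparin, 6 hr at 37 C. ThT 30 uM added, 1 hr ambient; Alexa 594 FP and total fluorescence read at 555/632 nm.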
# KDM4E inh: blocks human JMJD2E demethylase activity | AID 2147 | actives 1.6% (n = 230,000) | B2RXH2 | JMJD2E catalytic domain, FDH-coupled NADH fluorescence (FDH is formaldehyde dehydrogenase) | Potency, µM (highest dose often 57.1 µM), for the others: at the top dose activity change, negative = inhibition, most hits filed as inhibitors; active = well fitted inhibition curve with a large enough effect, not every such curve was filed as active; inconclusive = small, poorly fitted or top-dose-only effect, or another doubt; inactive = no such curve, though single readings can be large or run the other way;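 also: 0% = wells with enzyme and -100% = buffer wells without enzyme; nearly all actives have a fitted effect of over 50% in size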
# Target sequence (B2RXH2 1-337 limits assumed): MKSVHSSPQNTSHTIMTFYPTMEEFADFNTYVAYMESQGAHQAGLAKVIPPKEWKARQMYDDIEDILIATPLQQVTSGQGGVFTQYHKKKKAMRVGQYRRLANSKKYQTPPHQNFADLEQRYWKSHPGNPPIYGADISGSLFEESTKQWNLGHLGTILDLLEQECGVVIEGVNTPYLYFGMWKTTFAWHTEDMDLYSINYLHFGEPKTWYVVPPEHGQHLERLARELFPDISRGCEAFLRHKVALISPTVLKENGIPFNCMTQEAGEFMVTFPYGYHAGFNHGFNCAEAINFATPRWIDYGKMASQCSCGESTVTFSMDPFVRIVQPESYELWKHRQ
# * = called active by the depositor; ? = inconclusive; . = not tested or not shown; [ ] = remark or other dose. Unless noted, calls follow the shape of the dose curve; as a rule, active = well fitted curve in the direction sought with a large enough effect; inconclusive = small, poorly fitted or top-dose-only effect, or another doubt; inactive = no such curve, though single readings can be large; an effect the other way counts as inactive or inconclusive. Unless noted, % is scaled to controls: 0 for no effect and ±100 for the full control effect; potency is read from the fitted curve at half-maximal effect.
SMILES,Tau FP inhib,TR SRC2 fluor cs,Tau fibril ThT,TRb SRC2 PPI,Tau fluor counter,KDM4E inh
Cc1ccc(NC(=O)Cn2cc(C(=O)C3CC3)c3ccccc32)cc1C,-17.4%,-9.4%,7.3%,-0.4%,1.5%,.
CCN(CC)c1ccc(/C=N/NC(=O)Cc2nnc(NC(=O)Nc3ccccc3)s2)cc1,6.6%,-23.1%,?,11.2%,7.08µM*[quencher],?
Cc1cc(Nc2c(C)n(C)n(-c3ccccc3)c2=O)n2c(nc3cc(F)c(F)cc32)c1C#N,9.8%,-1.1%,?,4.8%,-19.8%,-13.6%
O=C(CSc1nc(-c2cccc(F)c2)[nH]c1-c1ccccc1)Nc1ccc2c(c1)OCCO2,?,-1.8%,?,6.4%,11.2µM*[quencher],.
N#Cc1cc2c(N)c(C(=O)Nc3ccccc3)sc2nc1N,15.7%,-8.8%,7.94µM*,-20.3%,?,?
Cc1ccc(S(=O)(=O)Nc2ccc(NC(=O)Nc3cccc(C(F)(F)F)c3)cc2)cc1,12.6µM*,-1.7%,-10.8%,12.5%,2.51µM*[quencher],-9.3%
Cc1c2cc(O)c(=O)cc-2oc2cc(O)c(O)cc12,10µM*,9.0%,3.16µM*,-13.1%,10µM*[quencher],?
Cc1ccc(-n2ncc3c(N4CCC(Cc5ccccc5)CC4)ncnc32)cc1C,0.1%,0.5%,-13.8%,3.2%,-7.2%,.
COc1cc(OC)c(C2CC(=O)N3CN(c4ccccc4C)CSC3=C2C#N)cc1OC (stereo unspecified),31.6µM*,-0.7%,28.2µM*,1.1%,-24.3%,22.4µM*
COc1cccc(Nc2cc(-c3ccccc3)nc(C)n2)c1,-9.1%,-2.0%,?,-3.6%,28.2µM*[quencher],.
N=C(N)Cc1ccccc1Sc1ccccc1,2.0%,-0.1%,-9.1%,-4.5%,-8.1%,4.8%
OCc1ccc(O)c2ncccc12,-3.3%,-2.6%,-15.4%,-10.2%,-12.1%,15.8µM*
NC(=O)CC(NC(=O)c1ccccc1)c1ccc(NCc2ccccc2)c([N+](=O)[O-])c1 (stereo unspecified),-3.0%,-1.0%,12.6µM*,2.1%,-27.6%,1.9%
CO[C@H]1COC(=O)C/C=C\[C@H](C)[C@@H](NS(=O)(=O)c2ccc(C)cc2)COC(=O)CCC[C@@H]1C,-0.1%[11.6 µM],1.5%[11.2 µM],1.4%[11.5 µM],2.2%[11.2 µM],-5.9%[11.6 µM],.
COc1ccc(-c2nnc(Nc3ccc(OC)c(C(=O)N4CCCCC4)c3)c3ccccc23)cc1,1.0%,1.7%,5.6%,5.8%,-0.5%,-4.3%
CCN(CC)c1ccc(/C=N\NC(N)=O)cc1,11.6%,-6.2%,?,2.2%,-8.5%,?
Cc1cccc(OCC(=O)NCC2(N3CCN(C)CC3)CCCCC2)c1C,6.5%,1259µM*[quencher],-2.7%,-10.2%,-14.1%,.
CCn1nc([N+](=O)[O-])c(C(C#N)c2nc3ccccc3n2C)c(Cl)c1=O (stereo unspecified),-1.0%,1.4%,11.2µM*,-0.1%,?,-5.1%
COc1cc(-c2noc(CSc3nc(-c4ccc(F)cc4)cc(=O)[nH]3)n2)cc(OC)c1OC,-10.7%,-1.0%,-4.0%,-13.8%,-5.4%,.
O=C(CN1C(=O)/C(=C/c2cccc(Br)c2)SC1=S)Nc1cccnc1,?,1.3%,?,5.4%,8.91µM*[quencher],1.8%
N=C(N)c1ccc(/C=C/c2ccc(C(=N)N)cc2O)cc1,-9.7%,-4.0%,?,3.7%,-18.0%,28.2µM*
CC1(C)CC(=O)C(C(C2=C(O)CC(C)(C)CC2=O)c2ccc(Br)s2)C(=O)C1 (stereo unspecified),-1.3%,-2.9%,-6.9%,-8.8%,3.8%,20µM*
CC(Cc1cccs1)NC(=O)Nc1ccc(Cl)c(Cl)c1 (stereo unspecified),25.1µM*,0.2%,-3.5%,13.1%,?,4.3%
